Compound activity deposited in PubChem BioAssay by several laboratories.
PolyA inhibitor – inhibitors of polyadenylation in S. cerevisiae | S. cerevisiae SKY197-pL101 polyadenylation reporter, beta-gal luminescence; efflux-impaired pdr1/pdr3 knockout yeast; score 100 = 6 SD above DMSO | activity score, % at 12 µM | 300,000 tested, 0.02% active | AID 1875;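 active means lowest replicate activity score at least 50, where 100 means six control SD above control mean; inconclusive means lowest score under 50 but half or more replicates reach 50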;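 further: yeast exposed to compound for 9 h at 30 °C; higher score means more reporter readthrough which indicates perturbed polyadenylation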
Calb FLC – C. albicans growth modulation with fluconazole | C. albicans CaCi-2 (fluconazole-resistant clinical isolate) + fluconazole, Alamar Blue growth, 48 h | AID 1979 | growth inhibition, % (test concentration not listed) | 300,000 tested, 0.57% active;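 active means growth inhibition above about 58% in most replicates, limit read from the data, passing the limit was not always enough; inconclusive means exactly half the replicates above a set limit; inactive means most replicates below a set limit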;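 further: all wells also contain fluconazole at 8 µg/ml as a sub-toxic cotreatment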
Platelet DG rel – platelet dense granule release activity. human platelet-rich plasma, SFLLRN dense granule ATP release, luminescence. inhibition, %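 (compounds screened at 7.5 µM in platelet-rich plasma)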. 300,000 tested, 0.22% active;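 active means mean replicate score, as percent of positive control, at or above 50; inconclusive means mean below 50 but at least one replicate at or above 50; inactive means mean and every replicate below 50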
CR mimetic SO – yeast age-related superoxide inhibition as caloric restriction mimetic | superoxide response (% of plate mean), % at 10 µM | S. cerevisiae aged cells, superoxide DHE fluorescence; stronger effect = lower value | 330,000 tested, 0.18% active;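 active means superoxide response under a set limit, about three screen SD below normal, cut at about 65% in these data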;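 further: yeast aged for seven days with compound at 30 °C before DHE staining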
SKKanGAS inh – inhibitors of SKKanGAS S. pyogenes growth in kanamycin (SK-promoter or general growth effect) | AID 1662 | inhibition, % at 7.5 µM | 300,000 tested, 1.3% active | BacTiter-Glo, 6 h;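 active means mean replicate score, as percent of positive control median, at least 50; inconclusive means mean below 50 but one replicate at or above 50; inactive means mean and every replicate below 50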;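 further: strain carries kanamycin resistance gene driven by streptokinase promoter and grows in 40 µg/ml kanamycin; loss of luminescence reflects streptokinase promoter inhibition or plain growth inhibition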
Of the large screens only hits and unclear results are named; the others gave an inactive call. Most compounds without a hit are left out; they make up all but 2% or so of the library.

CCOC(=O)Cc1csc(NC(=O)c2sc3nc4ccc(C)cc4cc3c2N)n1	none
COC(=O)COc1c(Cl)cc(Cl)c2ccc(C)nc12	none
C=CCn1c(SCC(=O)Nc2cccnc2Cl)nnc1-c1ccccc1F	none
O=C(Nc1cccc(S(=O)(=O)Nc2ccc(Cl)cc2)c1)c1cc2c(s1)CCCC2	SKKanGAS inh 65
C/C(=N\NC(=O)COc1ccc(C)cc1Br)c1cc([N+](=O)[O-])cs1	none
COc1cc(OC)c(NC(=O)c2sc3ncn(CC(=O)N4CCN(c5ccccn5)CC4)c(=O)c3c2C)cc1Cl	SKKanGAS inh 50
CCCCCC(=O)NNC(=O)c1c(O)c2ccccc2n(CC)c1=O	SKKanGAS inh 94
Cc1ccc(C(=O)N2CCOCC2)c(F)c1F	none
Cc1cc(NC(=O)CSc2nnc(-c3c[nH]c4ccccc34)n2C)no1	none
c1ccc(CNc2nc(-c3ccccn3)nc3ccccc23)cc1	SKKanGAS inh 93
COc1ccc2cc3c(N)nn(C(=O)C4CCC(C(C)(C)C)CC4)c3nc2c1 (stereo unspecified)	SKKanGAS inh 93.4
O=C(CSc1ccc(F)cc1)NC(=O)NCc1ccccc1	none
Oc1ccccc1-c1cc(-c2ccccc2)n[nH]1	none (no result: PolyA inhibitor, Calb FLC, Platelet DG rel, SKKanGAS inh)
COc1ccccc1C(=O)NC(CCSC)C(=O)NNC(=O)c1ccc(F)cc1 (stereo unspecified)	none
COc1cccc(OCc2cc(/C=N/Nc3ccc(C(=O)O)cc3)ccc2OC)c1	Platelet DG rel 65
CCn1cc(C(=O)NCc2ccc3c(c2)OCO3)c(=O)c2cc(F)c(N3CCN(C(=O)c4ccco4)CC3)cc21	SKKanGAS inh 54
O=C(N/N=C/c1sc(N2CCOCC2)nc1-c1ccccc1)c1cccc(S(=O)(=O)N2CCCC2)c1	Calb FLC 88
CC(=O)O[C@H]1CC[C@]2(C)[C@H]3CC=C4[C@@H]5[C@@H](C)[C@H](C)CC[C@]5(C(=O)O)CC[C@@]4(C)[C@]3(C)CC[C@H]2C1(C)C	SKKanGAS inh 107
COc1ccc(NC2CC(=O)N(c3cc([N+](=O)[O-])ccc3C)C2=O)cc1 (stereo unspecified)	none
CCCCn1c(SCn2nnc3ccccc3c2=O)nc2cc(S(N)(=O)=O)ccc21	none
O=C(Nc1nc2ccccc2[nH]1)c1ccccc1F	Platelet DG rel 87, SKKanGAS inh 80
COc1cnc(-c2ccccn2)nc1Sc1ccc(C)cc1	SKKanGAS inh 67
Cc1onc(-c2c(Cl)cccc2Cl)c1C(=O)N/N=C(\N)COc1ccc(Cl)cc1	Calb FLC 93
CC1CC(CCC(=O)NC(=S)Nc2ccc(Cl)cn2)C(=O)O1 (stereo unspecified)	none
CCOc1cc(C(=O)NCc2ccccc2)ccc1OCC(=O)N1CCOCC1	Calb FLC 97.9
CCC(C)C(NC(=O)C(C)NC(=O)CNC(=O)OC(C)(C)C)C(N)=O (stereo unspecified)	none
CC1(c2ccccc2)NC(=O)N(CC(=O)N2CCN(S(=O)(=O)c3cccs3)CC2)C1=O (stereo unspecified)	none
O=C(/C=C/Nc1ccc(Br)cc1F)c1ccccc1	Platelet DG rel 50.5
Clc1ccccc1OCCCCn1ccnc1	SKKanGAS inh 58.7
O=C(NNc1c2ccccc2nc2ccccc12)c1ccccc1O	none
CC(=O)[C@@]1(O)C(C)CC2C3C=C(C)C4=Cc5c(cnn5-c5ccccc5)C[C@]4(C)C3C(O)C[C@@]21C (stereo partly specified)	SKKanGAS inh 64 (no result: Calb FLC)
COC(=O)c1c[nH]n2c(=O)c(Cc3ccc(F)cc3Cl)c(C)nc12	Calb FLC 97
c1ccc(CCNc2ncnc3ccccc23)cc1	Calb FLC 94
COc1cc(O)oc1C=Nc1ccc(Cl)cc1	none
CCOC(=O)c1c(C)oc2c1c(C(c1cccnc1)N1CCCCC1)c(O)c1ccccc12 (stereo unspecified)	none
Cc1ccccc1-n1c(=O)c(C#N)cc2c(=O)n3ccccc3nc21	Calb FLC 54
CCOC(=O)C1CCN(C(=O)CCc2nnc3ccc(NCc4ccco4)nn23)CC1	Platelet DG rel 70
Cc1ccc(/C=C(\NC(=O)c2ccccc2)C(=O)NC2CCN(Cc3ccccc3)CC2)o1	none
CCn1cc(S(=O)(=O)Nc2ccccc2C(F)(F)F)cn1	none
